For orientation: viability means a read-out of living cells in per cent, often relative to untreated cells. What is called inhibition is the relative decrease from the control value, in per cent.

Results filed as inconclusive are left out. The source made the active and inactive calls.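 Rule for the calls, unless noted: active = cell viability at or below a set limit in both duplicate runs, the limit being the all-compound median minus 4 SD (cut at about 23% in these data, passing the limit was not always enough); inconclusive = no clear call, values can overlap the other calls; inactive = the rest.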

Here are results for 5 compounds from PubChem BioAssay.

The nature of assay [1]: reducers of endogenous Her2 protein level, primary screen, SKBR3 breast tumor cells, AlphaScreen, ATP viability (AID 461;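 active = Her2 level under about 52% in both replicate screens, with viability over 70% of control, limit read from the data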;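 for Her2 level: lower value means less Her2 protein in the cells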;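 for viability: percent of carrier control wells set as 100% viability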). The note with it: 18-24 h, measured here: SKBR3 viability, ATP luminescence, at 10 µM. For orientation: Bead proximity is the source of the signal in Alpha formats.
For assay [2], the target named is Receptor tyrosine-protein kinase erbB-2 (Homo sapiens) (UniProt P04626). The description is as above. The following applies: 18-24 h, at 10 µM, stronger effect = lower value.
The nature of assay [3]: SK-BR-3 cell growth inhibitors, pilot screen, 24 h, human (AID 572;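 active = viability at or below 10% of carrier control in both of two separate runs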;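 note: compound exposure lasted between 18 and 24 h rather than exactly 24 h; 100% = carrier-treated control wells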). The following applies: SK-BR-3 viability, CellTiter-Glo luminescence, at 10 µM, stronger effect = lower value. A general note: Cellular ATP, detected with luciferase, serves as a proxy for viable cell number.
A short description of assay [4]: HUVEC growth inhibition – cell-based, human, primary screen (AID 575;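 active = viability at or below 30% in both replicate assays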;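 note: 100% = median of untreated cell wells with 0.1% DMSO on each plate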). The note with it: HUVEC proliferation, CellTiter-Glo luminescence, 72 h; at 10 µM; stronger effect = lower value.
A short description of assay [5]: growth inhibitors of H69AR lung tumor, primary screen, human, duplicate replicates (AID 580;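 active = viability at or under a set limit in both replicates, limit being median viability minus 3 SD, cut at about 48% in these data, passing the limit was not always enough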;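 note: 100% = mean luminescence of untreated wells and 0% = no signal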). The following applies: H69AR lung tumor cells viability, ATP luminescence, 72 h; at 10 µM; stronger effect = lower value.
Assay [6] is described as follows: reversal of MRP1-mediated doxorubicin resistance, pilot screen, H69AR cells, doxorubicin co-treatment (AID 601;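 active = viability loss from added drug above about 55%, and viability with drug at most 40%, in both replicates, limit read from the data, passing the limit was not always enough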). The note with it: CellTiter-Glo, 72 h, at 10 µM; for differential viability (reversal): stronger effect = higher value.
A short description of assay [7]: 384-well plate pilot, post-Golgi transport modulator project, inhibition of yeast transport mutant growth (AID 636; in the data active = inhibition above about 31%). The following applies: absorbance 615 nm, about 18 h, stronger effect = higher value.
Assay [8] in a line: growth suppression of yeast trafficking mutant, preliminary HTS, modulators of trafficking downstream of Golgi apparatus project, 1536-format plate, OD 615 nm (AID 637; in the data active = inhibition above about 30%). The note with it: yeast transport mutant growth, absorbance 615 nm, 18 h; stronger effect = higher value.
A short description of assay [9]: OD615 S. cerevisiae growth inhibition, permissive medium, pilot counter-assay, permissive growth control for S. cerevisiae lifespan shortening project (AID 705;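 active = growth inhibition above 25% in both replicates, a cutoff set 3 SD above the mean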). The following applies: OD615, 24 h, at 10 µM, stronger effect = higher value.
Assay [10] is described as follows: Restrictive medium S. cerevisiae growth inhibition, OD615, pilot screen of yeast lifespan reduction project, restrictive growth control (AID 706;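 active = growth inhibition above a set limit, 3 SD over mean compound inhibition, in both replicates, cut at about 43% in these data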;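 note: modified DeaD lifespan yeast strain shifted to restrictive glucose medium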). The following applies: OD615, 48 h, at 10 µM, stronger effect = higher value.
The nature of assay [11]: viability gain of MRP-1-high H69AR cells under doxorubicin, pilot screen, MRP-1 activator project, CellTiter-Glo, duplicate (AID 807;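 active = viability increase at or above a cutoff of the median across tested compounds plus 3 SD, cut at about 8.5% in these data, passing the limit was not always enough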;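 note: compound pretreatment 18-22 h then 72 h combined with doxorubicin; 0% = doxorubicin alone and 100% = vehicle without doxorubicin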). The following applies: H69AR viability with doxorubicin, CellTiter-Glo luminescence; at 10 µM; stronger effect = higher value.
Assay [12] is described as follows: growth suppression of beta-catenin knockout HCT116, pilot screen, human colon tumor cells (AID 823).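 Note: 0% = wells killed by 20 µM Hyamine and 100% = untreated DMSO cell wells.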 The note with it: CellTiter-Glo, 60 h, at 10 µM, stronger effect = lower value.
Assay [13] in a line: growth suppression of PTEN-deleted HCT116, pilot screen, cell-based, HCT116 clonal line, CellTiter-Glo (AID 824;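 active = viability at or below 27.92% in each of two runs, the all-compound median minus 4 SD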;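 note: 0% = 20 µM Hyamine control and 100% = vehicle cell control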). The following applies: 60 h, at 10 µM, stronger effect = lower value.
Assay [14] is described as follows: inhibitors of the yeast RAM network, pilot screen, dse1pr::URA3 reporter, 5-FOA selection (AID 869;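 active = inhibition over a set limit, the all-compound mean plus 3 SD, in both replicate runs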;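 note: 0% = DMSO wells with no growth and 100% = 10 µM 1-NA-PP1 with full growth; RAM network block rescues cells from 5-FOA so hits raise OD615 growth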). The following applies: S. cerevisiae dse1pr::URA3 5-FOA growth, OD615, 2 d; at 10 µM; stronger effect = higher value; strain carries analog-sensitive mutant Cbk1 kinase.
A short description of assay [15]: RAM signaling pathway blockade in yeast – S. cerevisiae, Pdr1DBD-CYC8 efflux-inhibited sensitized strain, primary screen (AID 1298;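 active = RAM network inhibition above 8.4% in each of two replicates, 3 SD over the compound average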;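 note: 0% = DMSO untreated cells without growth and 100% = 10 µM 1-NA-PP1 full growth; higher means more yeast growth rescued from 5-FOA killing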). The note with it: S. cerevisiae cbk1-as DSE1-URA3 strain, 5-FOA growth OD615, 2 d; at 50 µM; stronger effect = higher value.
Setting [16] is: H69AR cells + 2 uM doxorubicin, measured here: viability with 2 uM doxorubicin, stronger effect = lower value.
The mark [17] stands for this setting: H69AR cells, compound alone cytotoxicity.

Chain of Receptor tyrosine-protein kinase erbB-2 (Homo sapiens) (P04626 whole entry, looked up): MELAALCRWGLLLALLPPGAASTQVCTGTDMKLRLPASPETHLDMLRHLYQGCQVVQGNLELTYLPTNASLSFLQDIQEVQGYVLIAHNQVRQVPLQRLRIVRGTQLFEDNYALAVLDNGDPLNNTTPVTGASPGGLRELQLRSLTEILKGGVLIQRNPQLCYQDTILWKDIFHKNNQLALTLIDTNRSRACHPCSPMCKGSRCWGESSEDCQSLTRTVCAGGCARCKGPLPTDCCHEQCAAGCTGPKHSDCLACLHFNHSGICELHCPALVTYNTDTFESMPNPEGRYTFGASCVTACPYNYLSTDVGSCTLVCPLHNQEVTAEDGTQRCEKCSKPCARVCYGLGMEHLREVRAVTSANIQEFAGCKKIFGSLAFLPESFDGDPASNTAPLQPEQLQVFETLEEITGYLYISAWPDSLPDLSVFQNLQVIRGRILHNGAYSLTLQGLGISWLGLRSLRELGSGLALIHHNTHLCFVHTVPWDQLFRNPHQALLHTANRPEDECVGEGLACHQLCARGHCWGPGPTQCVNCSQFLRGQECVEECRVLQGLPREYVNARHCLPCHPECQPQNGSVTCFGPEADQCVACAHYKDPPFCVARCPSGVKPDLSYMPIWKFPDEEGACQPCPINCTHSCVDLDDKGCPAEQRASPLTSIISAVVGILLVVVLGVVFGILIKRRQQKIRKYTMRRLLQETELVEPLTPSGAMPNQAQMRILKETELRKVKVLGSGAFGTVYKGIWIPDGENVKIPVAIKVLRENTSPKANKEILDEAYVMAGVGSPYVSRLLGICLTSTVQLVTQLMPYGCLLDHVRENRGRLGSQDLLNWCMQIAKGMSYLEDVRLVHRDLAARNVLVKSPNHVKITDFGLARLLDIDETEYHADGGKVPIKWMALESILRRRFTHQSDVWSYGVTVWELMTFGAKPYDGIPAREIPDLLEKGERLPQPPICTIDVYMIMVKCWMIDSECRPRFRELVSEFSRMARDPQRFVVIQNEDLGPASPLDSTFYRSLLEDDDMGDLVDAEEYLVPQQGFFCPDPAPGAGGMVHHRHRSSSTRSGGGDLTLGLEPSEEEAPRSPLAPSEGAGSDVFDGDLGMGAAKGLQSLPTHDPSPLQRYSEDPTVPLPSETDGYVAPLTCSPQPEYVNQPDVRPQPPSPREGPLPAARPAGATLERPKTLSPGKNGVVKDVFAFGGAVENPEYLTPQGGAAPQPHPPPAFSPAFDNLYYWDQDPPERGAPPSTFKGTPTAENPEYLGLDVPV

For the compound `CC1=C(C(=O)N2CCCCC2)C(c2cccs2)C2=C(CCCC2=O)N1` (stereo not given), the viability in [1] was 100%; in [3], 100% (inactive); in assay [4], 96.7% (inactive); in assay [5], 92.8% (inactive); in [6] (setting [16]) it was 91.7%; in assay [6] (setting [17]) it was 92.8%. Further, the viability in [12] was 98.1% (inactive); in [13] it was 87% (inactive). Further, in assay [2], the Her2 level is 174% (inactive). In addition, the differential viability (reversal) in assay [6] (H69AR cells + 2 uM doxorubicin) was 1.19% (inactive). Besides, the inhibition was 0.13% (inactive) in [7], -5.67% (inactive) in assay [8] and 1.4% (inactive) in assay [14]. Besides, the results for the growth inhibition in [9] and in assay [10] were -7.14% (inactive) and -3.55% (inactive), respectively. Also, the viability increase in [11] is -0.74% (inactive). The RAM network inhibition in [15] is -0.77% (inactive).
Take `c1ccc2c(c1)nc(NCCN1CCOCC1)c1nncn12`: the viability in assay [1] is 92%; in assay [3], 92% (inactive); in assay [4], 109% (inactive); in [5] it was 94.7% (inactive); in assay [6] (setting [16]) it was 85.9%; in assay [6] (setting [17]), 94.7%. Besides, the viability in [12] and in assay [13] was 103% (inactive) each time. Moreover, in assay [2], the Her2 level was 102% (inactive). The differential viability (reversal) in assay [6] (H69AR cells + 2 uM doxorubicin) was 8.78% (inactive). For the same compound, the inhibition was -1.67% (inactive) in assay [7], 2.5% (inactive) in assay [8] and -0.055% (inactive) in assay [14]. Besides, the growth inhibition in [9] was -10.4% (inactive); in assay [10], -3.62% (inactive). The viability increase in assay [11] was 1.59% (inactive). Also, the RAM network inhibition in [15] is -0.1% (inactive).
Take `CCN1C(=O)c2ccccc2S(=O)c2ccc(C(=O)NC3CC3)cc21` (stereo not given): the viability in assay [1] was 100%; in assay [3], 100% (inactive); in assay [4] it was 105% (inactive); in [5], 105% (inactive); in [6] (setting [16]) it was 88.7%; in [6] (setting [17]), 105%. Further, the viability was 97.6% (inactive) in assay [12] and 95.3% (inactive) in assay [13]. Besides, in assay [2], the Her2 level is 93.5% (inactive). Also, in assay [6] (H69AR cells + 2 uM doxorubicin), the differential viability (reversal) was 16% (inactive). Further, the inhibition in [7] was -2.8% (inactive); in [8], 3.77% (inactive); in assay [14] it was 0.16% (inactive). For the same compound, the growth inhibition in assay [9] is 4.88% (inactive); in assay [10] it was 1.4% (inactive). Besides, the viability increase in assay [11] was -2.52% (inactive). Besides, the RAM network inhibition in assay [15] is 1.98% (inactive).
For the compound `CCCc1nnc(NC(=O)NCCN2C(=O)C3C4C=CC(C4)C3C2=O)s1` (stereo not given), the viability in [1] was 110%; in assay [3] it was 110% (inactive); in assay [4] it was 96.6% (inactive); in assay [5], 97.8% (inactive); in [6] (setting [16]) it was 92.2%; in [6] (setting [17]) it was 97.8%. In addition, the viability in [12] and in assay [13] was 101% (inactive) throughout. For the same compound, the Her2 level in assay [2] was 121% (inactive). Moreover, the differential viability (reversal) in assay [6] (H69AR cells + 2 uM doxorubicin) is 5.61% (inactive). For the same compound, the results for the inhibition in assay [7], in assay [8] and in assay [14] were 1.87% (inactive), -13% (inactive) and -0.135% (inactive), respectively. Moreover, the growth inhibition in assay [9] was -2.99% (inactive); in [10], 6.19% (inactive). Besides, the viability increase in assay [11] was -0.68% (inactive). The RAM network inhibition in assay [15] is 3.27% (inactive).
Consider `O=C(NCCSc1c[nH]c2ccccc12)c1ccco1`, for which the viability in assay [1] was 112%; in [3] it was 112% (inactive); in assay [4], 64.5% (inactive); in assay [5], 65.1% (inactive); in assay [6] (setting [16]), 90.6%; in assay [6] (setting [17]) it was 65.1%. Besides, the viability in assay [12] is 102% (inactive); in assay [13] it was 91.6% (inactive). Further, the Her2 level in assay [2] was 93.5% (inactive). For the same compound, the differential viability (reversal) in assay [6] (H69AR cells + 2 uM doxorubicin) was -25.6% (inactive). The results for the inhibition in assay [7], in assay [8] and in assay [14] were -4.8% (inactive), 0% (inactive) and 1.83% (inactive), respectively. Also, the growth inhibition is -5% (inactive) in assay [9] and -2.81% (inactive) in assay [10]. Besides, in [11], the viability increase was -6.06% (inactive). Also, in assay [15], the RAM network inhibition was 0.88% (inactive).
